Screen size: about 340,000 compounds; about 3,300 (0.97%) were called active. About 9% were inconclusive and are not listed. Calls follow the shape of the dose curve; as a rule, active = well fitted inhibition curve with a large enough effect; inconclusive = small, poorly fitted or top-dose-only effect, or effect the other way; inactive = flat fitted curve, though single readings scatter. This is one part of the list.
assay: qHTS Assay for Modulators of miRNAs and/or Inhibitors of miR-21; settings: HeLa miR-21-FLuc reporter, luciferase luminescence, 48 h; actives lower the signal; also: nearly all actives have a fitted effect of over 55% in size
Summary of the method: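 HeLa cells endogenously expressing miR-21, stably carrying CMV-driven firefly luciferase with a downstream miR-21 binding site, 2000 cells/well. Titrations up to approximately 40 uM, 48 hours; luciferase luminescence read.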
Potency is read from the fitted curve at half-maximal effect.

Potency, active:
Cc1cc(C)nc(NC(=O)/C=C/c2ccccc2Cl)c1 2.07 µM
CC(NC(=O)c1ccccc1NC(=O)c1ccco1)C(=O)O (centres undefined) 6.56 µM
CN(C)/C=N/c1nc(-c2ccc3ccccc3c2)cs1 1.31 µM
COc1ccc(-c2cn3cccc(C)c3n2)cc1F 0.927 µM
COc1ccc(-c2csc(N)n2)cc1F 9.27 µM
Nc1nc(-c2ccc3ccccc3c2)cs1 1.65 µM
CCOC(=O)c1ccc(OS(=O)(=O)c2ccccc2)c(OC)c1 1.31 µM
COc1ccccc1NC(=S)N/N=C/c1ccc(O)cc1 0.736 µM
COc1ccc(/C=C/C(=O)Nc2ccccc2)cc1OC 4.14 µM
COc1ccc(NC(=O)/C=C/c2ccccc2)cn1 1.65 µM
CCN(CC)c1ccc(/C=N/NC(=O)Nc2ccccc2)cc1 4.14 µM
COc1cc(/C=N/NC(=O)Nc2ccccc2)ccc1OC(C)=O 8.26 µM
Cc1cccc(/C(N)=N/OC(=O)c2ccc(F)cc2)c1 4.65 µM
COc1ccc(/C=C/C(=O)O/N=C(\N)c2ccccc2)cc1OC 5.85 µM
O=C(/C=C/c1ccccc1)Nc1cccnc1Cl 1.85 µM
COc1ccc(C(=O)O/N=C(\N)c2cccc(C)c2)cc1OC 8.26 µM
COc1ccc2c(c1)CC/C2=N\OC(=O)c1cccc(C)c1 4.14 µM
CCCCCC(=O)N/N=C/c1ccc(N(C)C)cc1 13.1 µM
CC(=O)Oc1ccc(/C=N/NC(=S)Nc2ccccc2)cc1 0.656 µM
COc1ccc(C(=O)O/N=C(\N)c2ccccc2)cc1OC 2.07 µM
Cc1ccccc1/C(N)=N/OC(=O)/C=C/c1ccccc1 5.21 µM
C=CCn1cccc(C(=O)Nc2ccc(N(C)C)cc2)c1=O 4.65 µM
Clc1cccc(-c2cc3nc4c(c(NCc5ccco5)n3n2)CCCC4)c1 2.93 µM
c1ccc(CSc2ccc(-c3cccs3)nn2)cc1 2.93 µM
Cc1cccc(CSc2ccc(-c3cccs3)nn2)c1 7.36 µM
Fc1cccc(CSc2ccc(-c3cccs3)nn2)c1 4.14 µM
c1ccc(CSc2ccc(-c3cccnc3)nn2)cc1 6.56 µM
CCOc1ccc(Nc2cc(C)c3ccccc3n2)cc1 18.5 µM
Cc1cc(Nc2ccccc2)nc2cc(O)ccc12 13.1 µM
COc1ccc(Nc2cc(C)c3ccccc3n2)cc1 5.85 µM
COc1ccc(Nc2nc(C)c3ccccc3n2)cc1 3.29 µM
O=[N+]([O-])c1nn(-c2ccc3c(c2)OCCO3)n(O)c1=NCc1ccc(F)cc1 1.17 µM
COc1ccc(-n2nc([N+](=O)[O-])c(=NCc3ccc4c(c3)OCO4)n2O)cc1 1.65 µM
Cc1ccc(CN=c2c([N+](=O)[O-])nn(-c3ccc4c(c3)OCCO4)n2O)cc1 1.31 µM
COc1ccc(-n2nc([N+](=O)[O-])c(=NCc3cccnc3)n2O)cc1 2.33 µM
CCOC(=O)c1sc(NC(=O)c2sccc2C)cc1C 0.369 µM
CCOC(=O)c1sc(NC(=O)c2ccccc2)cc1C 0.521 µM
CCOC(=O)c1sc(NC(=O)C2CCC2)cc1C 4.65 µM
COc1ccc2[nH]c(=O)c(CNc3ccccc3C)cc2c1 7.36 µM
O=C(N=Nc1c(O)n(Cc2ccccc2)c2ccccc12)c1ccc(O)cc1 6.56 µM
O=C(CSCc1c(F)cccc1F)Nc1ccccc1 5.85 µM
O=C(CSCc1ccccc1)Nc1cccc(F)c1 13.1 µM
O=C(CSCc1ccccc1)Nc1ccc(F)c(F)c1 14.7 µM
Cc1ccc(NC(=O)CSCc2ccc(F)cc2)cc1 6.56 µM
NC(=O)c1cccnc1Nc1cccc([N+](=O)[O-])c1 6.56 µM
Cc1ccc(Nc2ncccc2C(N)=O)cc1 1.65 µM
O=C(NCCc1ccccc1F)c1cccc2cccnc12 3.29 µM
Cc1ccc(NC(=O)c2cccc3cccnc23)cc1 3.69 µM
Cc1ccc(Nc2ncccc2C(N)=O)cc1[N+](=O)[O-] 3.29 µM
Cc1cc(Cl)ccc1Nc1ncccc1C(N)=O 2.07 µM
N/C(=N\OC(=O)CCC1CCCC1)c1ccccn1 3.29 µM
Cc1c(Cl)cccc1NC(=O)c1noc2c1CCCC2 7.36 µM
CCSc1cc(C)nc2c(-c3ccccc3)cnn12 0.656 µM
C/C(=N/Nc1ccc(C(=O)O)cc1)c1ccc(O)c(O)c1O 18.5 µM
Cc1cc(C(=O)Nc2nc3ccc(Cl)cc3s2)nn1C 0.927 µM
COc1ccccc1NC(CC(=O)c1ccccc1)C(=O)OCC(=O)c1ccc(C)cc1 (centres undefined) 1.47 µM
O=C(Cc1ccc(Cl)cc1)c1ccc(O)cc1 5.21 µM
CN(CCC#N)C(=O)c1cc2c(s1)-c1ccccc1SC2 4.14 µM
S=C(NNC(=S)Nc1ccccc1)Nc1ccccc1 6.56 µM
Cc1ccsc1C(=O)OCC(=O)NCCC1=CCCCC1 18.5 µM
Cn1cc(C(=O)Nc2ccc3c(c2)CCC3)cn1 7.36 µM
Cc1ccc2oc(-c3ccc(C)c(NC(=S)NC(=O)c4cccs4)c3)nc2c1 0.521 µM
Cc1ccc(CNC(=O)Nc2ccccc2)c(C)c1 1.65 µM
COc1ccc2oc(-c3ccc(C)c(NC(=O)c4ccc5c(c4)OCCO5)c3)nc2c1 8.26 µM
COC(=O)c1c(C)[nH]c(C(=O)OCc2ccc(F)cc2)c1C 2.07 µM
Cc1ccc(/C=N/Nc2ccc(Cl)c(C(=O)O)c2)s1 0.165 µM
C/C(=N/NC(=O)c1cccs1)c1ccc(N2CCOCC2)cc1 11.7 µM
O=c1[nH]c(COc2ccc(Br)cc2Cl)nc2ccccc12 2.61 µM
Cn1cc([N+](=O)[O-])c(C(=O)Nc2ccc(-c3nc4ccccc4o3)cc2)n1 7.36 µM
